Unmarked numbers belong to inactive results. Inconclusive results are not listed. The source made the active and inactive calls. The call rests on the fitted dose curve.
molecular target: Acetylcholinesterase (Homo sapiens) (UniProt P22303); test: Acetylcholinesterase (AChE) small molecule antagonists: colormetric cell-based qHTS assay (AID 1347395); settings: SH-SY5Y cells AChE activity, colorimetric (Ellman); series mostly up to 115 µM; activity, negative = inhibition: at the top concentration; further: nearly all actives have a fitted effect of over 30% in size
Procedure, shortened: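 After overnight attachment at 37 C, SH-SY5Y cells get 30 min compound exposure; detection cocktail (acetylthiocholine, DTNB) then incubates 90 min at 37 C, and absorbance reflects AChE-generated thiocholine.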
On the % scale 0 is the no-effect control and ±100 the full control effect.

Sequence of Acetylcholinesterase (Homo sapiens) (P22303 whole entry, looked up): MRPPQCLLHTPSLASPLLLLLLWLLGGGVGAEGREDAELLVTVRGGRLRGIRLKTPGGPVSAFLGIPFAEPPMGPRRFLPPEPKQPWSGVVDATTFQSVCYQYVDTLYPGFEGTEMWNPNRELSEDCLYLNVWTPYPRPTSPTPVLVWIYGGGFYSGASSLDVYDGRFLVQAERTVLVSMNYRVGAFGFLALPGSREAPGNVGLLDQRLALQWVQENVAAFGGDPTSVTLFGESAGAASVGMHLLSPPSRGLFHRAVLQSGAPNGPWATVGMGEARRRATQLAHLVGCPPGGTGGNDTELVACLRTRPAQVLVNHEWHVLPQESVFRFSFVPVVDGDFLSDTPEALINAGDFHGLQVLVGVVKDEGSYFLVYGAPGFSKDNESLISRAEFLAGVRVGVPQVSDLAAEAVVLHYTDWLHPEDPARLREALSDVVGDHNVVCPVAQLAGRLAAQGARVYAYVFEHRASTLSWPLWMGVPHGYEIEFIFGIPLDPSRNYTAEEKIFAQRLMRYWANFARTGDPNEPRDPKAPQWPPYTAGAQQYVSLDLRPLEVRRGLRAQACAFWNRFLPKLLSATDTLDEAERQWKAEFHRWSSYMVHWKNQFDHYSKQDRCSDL

| SMILES | activity, negative = inhibition | Potency |
| --- | --- | --- |
| O=C(c1ccccc1)c1ccc(Cl)cc1 | 11.2% |  |
| O=C(O)Cn1c(C(=O)Nc2nc(-c3ccccc3Cl)cs2)cc2ccccc21 | 0.337% [at 52.9 µM] |  |
| O=C(O)Cn1cnnn1 | 0.252% [at 52.9 µM] |  |
| CCCCOC(=O)C(C)Oc1ccc(Oc2ccc(C(F)(F)F)cn2)cc1 (stereo not given) | -2.51% |  |
| O=C(c1ccccc1)c1cccc(O)c1 | 0.587% |  |
| CO[C@H]1C=CO[C@@]2(C)Oc3c(C)c(O)c4c(O)c(c5c(c4c3C2=O)=NC2(CCN(CC(C)C)CC2)N=5)NC(=O)/C(C)=C\C=C/[C@H](C)[C@H](O)[C@@H](C)[C@@H](O)[C@@H](C)[C@H](OC(C)=O)[C@@H]1C | -4.64% |  |
| Cc1ccc(C(C)C)cc1O | -1.4% |  |
| O=C1OC2(c3cc(Br)c(O)c(Br)c3Oc3c2cc(Br)c(O)c3Br)c2c(Cl)c(Cl)c(Cl)c(Cl)c21 | -0.107% [at 52.9 µM] |  |
| CC(C)=CC(C)(C)C | -1.63% |  |
| CCC(C)OC(=O)c1ccc(O)cc1 (stereo not given) |  | inactive |
| Brc1cc(Oc2cc(Br)c(Br)c(Br)c2Br)c(Br)c(Br)c1Br |  | inactive |
| C/C(=C(\CCOP(=O)(O)O)SC(=O)c1ccccc1)N(C=O)Cc1cnc(C)nc1N | -0.469% [at 10.5 µM] |  |
| COC(=O)N/N=C/c1c[n+]([O-])c2ccccc2[n+]1[O-] | -2.2% [at 52.9 µM] |  |
| c1ccc2ccccc2c1 |  | inactive |
| O=C1NCCN1 | 0.933% |  |
| Cc1ccc(C(=O)Oc2ccc(C(O)CNC(C)(C)C)cc2OC(=O)c2ccc(C)cc2)cc1 (stereo not given) | 3.62% [at 52.9 µM] |  |
| COC(=O)CCS | 5.46% |  |
| CCCCOC(=O)CCCCCCCCC(=O)OCCCC |  | inactive |
| CO[C@H]1O[C@H](CO)[C@@H](O)[C@H](O)[C@H]1O | 0.981% |  |
| CC1CC(OC(=O)c2ccccc2O)CC(C)(C)C1 (stereo not given) |  | inactive |

| SMILES | activity, negative = inhibition | Potency |
| --- | --- | --- |
| O=c1cccc[nH]1 | -1.07% |  |
| Cc1cccc(C)c1C | 0.605% |  |
| Cc1cc2c(s1)Nc1ccccc1N=C2N1CCN(C)CC1 | 2.3% [at 52.9 µM] |  |
| CCCC1CCC(=O)O1 (stereo not given) | 0.687% |  |
| O=S(=O)(O)c1ccc(N=Nc2c(O)ccc3cc(S(=O)(=O)O)ccc23)cc1 |  | inactive |
| Cc1ccc(Br)cc1 | 1.22% |  |
| O=C(CC(=O)c1ccccc1)c1ccccc1 | 0.838% |  |
| O=c1[nH]cnc2nc[nH]c12 | 2.72% [at 52.9 µM] |  |
| CC(=O)OCC(=O)[C@@]1(O)CC[C@H]2[C@@H]3CCC4=CC(=O)C=C[C@]4(C)[C@H]3[C@@H](O)C[C@@]21C | 1.75% [at 52.9 µM] |  |
| CC(C)(C)c1n[nH]c(=O)n(N)c1=O | -0.938% |  |
| Cc1ccc2cccnc2c1 | 1.35% |  |
| C/C=C/c1ccc(O)c(OC)c1 |  | inactive |
| O=C(/C=C/c1ccc([N+](=O)[O-])cc1)c1ccccc1 | -2.68% |  |
| CC[Si](OC(C)=O)(OC(C)=O)OC(C)=O |  | inactive |
| CCCN(CCC)C(=O)C(CCC(=O)OCCCN1CCN(CCOC(=O)Cc2c(C)n(C(=O)c3ccc(Cl)cc3)c3ccc(OC)cc23)CC1)NC(=O)c1ccccc1 (stereo not given) | 1.31% [at 52.9 µM] |  |
| O=c1c2ccccc2oc2ccccc12 | -1.53% |  |
| CCN[C@H]1CN(CCCOC)S(=O)(=O)c2sc(S(N)(=O)=O)cc21 | 2.18% [at 52.9 µM] |  |
| CC1=Nc2ccccc2C1(C)C | -5.65% |  |
| O=C1NCCN1CCO | 0.984% |  |
| Nc1nc(Cl)nc2c1ncn2[C@H]1C[C@H](O)[C@@H](CO)O1 | 1.46% |  |

molecular target: Acetylcholinesterase (Homo sapiens) (UniProt P22303); test: Acetylcholinesterase (AChE) small molecule antagonists: enzyme-based qHTS assay (AID 1347397); settings: Potency: AChE enzyme activity inhibition; outcome: AChE enzyme activity inhibition; series mostly up to 115 µM; activity change, negative = inhibition: at the top concentration; further: nearly all actives have a fitted effect of over 55% in size
Procedure, shortened: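 Absorbance-based detection of thiocholine with DTNB served as the read-out. Recombinant human AChE was exposed to compound for 30 min at RT before a 10 min RT incubation with acetylthiocholine.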

| SMILES | activity change, negative = inhibition | Potency |
| --- | --- | --- |
| O=C(c1ccccc1)c1ccc(Cl)cc1 | 0.404% |  |
| O=C(O)Cn1c(C(=O)Nc2nc(-c3ccccc3Cl)cs2)cc2ccccc21 | -1.06% [at 53 µM] |  |
| O=C(O)Cn1cnnn1 | 0.168% [at 53 µM] |  |
| CCCCOC(=O)C(C)Oc1ccc(Oc2ccc(C(F)(F)F)cn2)cc1 (stereo not given) | -1.58% |  |
| O=C(c1ccccc1)c1cccc(O)c1 | 0.818% |  |
| CO[C@H]1C=CO[C@@]2(C)Oc3c(C)c(O)c4c(O)c(c5c(c4c3C2=O)=NC2(CCN(CC(C)C)CC2)N=5)NC(=O)/C(C)=C\C=C/[C@H](C)[C@H](O)[C@@H](C)[C@@H](O)[C@@H](C)[C@H](OC(C)=O)[C@@H]1C | 0.818% |  |
| Cc1ccc(C(C)C)cc1O | 0.468% |  |
| O=C1OC2(c3cc(Br)c(O)c(Br)c3Oc3c2cc(Br)c(O)c3Br)c2c(Cl)c(Cl)c(Cl)c(Cl)c21 | -8.24% [at 53 µM] |  |
| CC(C)=CC(C)(C)C | -0.409% |  |
| CCC(C)OC(=O)c1ccc(O)cc1 (stereo not given) |  | inactive |
| Brc1cc(Oc2cc(Br)c(Br)c(Br)c2Br)c(Br)c(Br)c1Br |  | inactive |
| C/C(=C(\CCOP(=O)(O)O)SC(=O)c1ccccc1)N(C=O)Cc1cnc(C)nc1N | 0.584% [at 10.5 µM] |  |
| COC(=O)N/N=C/c1c[n+]([O-])c2ccccc2[n+]1[O-] | 0.585% [at 53 µM] |  |
| c1ccc2ccccc2c1 |  | inactive |
| O=C1NCCN1 | 0.85% |  |
| Cc1ccc(C(=O)Oc2ccc(C(O)CNC(C)(C)C)cc2OC(=O)c2ccc(C)cc2)cc1 (stereo not given) | -0.761% [at 53 µM] |  |
| COC(=O)CCS | -0.305% |  |
| CCCCOC(=O)CCCCCCCCC(=O)OCCCC |  | inactive |
| CO[C@H]1O[C@H](CO)[C@@H](O)[C@H](O)[C@H]1O | 0.402% |  |
| CC1CC(OC(=O)c2ccccc2O)CC(C)(C)C1 (stereo not given) |  | inactive |

| SMILES | activity change, negative = inhibition | Potency |
| --- | --- | --- |
| O=c1cccc[nH]1 | 0.681% |  |
| Cc1cccc(C)c1C | -0.403% |  |
| Cc1cc2c(s1)Nc1ccccc1N=C2N1CCN(C)CC1 | 1.31% [at 53 µM] |  |
| CCCC1CCC(=O)O1 (stereo not given) | 0.545% |  |
| O=S(=O)(O)c1ccc(N=Nc2c(O)ccc3cc(S(=O)(=O)O)ccc23)cc1 |  | inactive |
| Cc1ccc(Br)cc1 | -0.406% |  |
| O=C(CC(=O)c1ccccc1)c1ccccc1 | 1.25% |  |
| O=c1[nH]cnc2nc[nH]c12 | 2.23% [at 53 µM] |  |
| CC(=O)OCC(=O)[C@@]1(O)CC[C@H]2[C@@H]3CCC4=CC(=O)C=C[C@]4(C)[C@H]3[C@@H](O)C[C@@]21C | 0.135% [at 53 µM] |  |
| CC(C)(C)c1n[nH]c(=O)n(N)c1=O | 0.692% |  |
| Cc1ccc2cccnc2c1 | -0.545% |  |
| C/C=C/c1ccc(O)c(OC)c1 |  | inactive |
| O=C(/C=C/c1ccc([N+](=O)[O-])cc1)c1ccccc1 | -0.0103% |  |
| CC[Si](OC(C)=O)(OC(C)=O)OC(C)=O |  | inactive |
| CCCN(CCC)C(=O)C(CCC(=O)OCCCN1CCN(CCOC(=O)Cc2c(C)n(C(=O)c3ccc(Cl)cc3)c3ccc(OC)cc23)CC1)NC(=O)c1ccccc1 (stereo not given) | -9.7% [at 53 µM] |  |
| O=c1c2ccccc2oc2ccccc12 | -0.651% |  |
| CCN[C@H]1CN(CCCOC)S(=O)(=O)c2sc(S(N)(=O)=O)cc21 | -0.405% [at 53 µM] |  |
| CC1=Nc2ccccc2C1(C)C | -0.273% |  |
| O=C1NCCN1CCO | 0.553% |  |
| Nc1nc(Cl)nc2c1ncn2[C@H]1C[C@H](O)[C@@H](CO)O1 | 0.263% |  |

From PubChem BioAssay (Tox21)
